# Screens: PubChem, ICCB-Longwood Screening Facility, Harvard Medical School
# AID504770: growth inhibitors of E. coli YBA685 in a screen for V. cholerae RctB (chromosome II replication) inhibitors; E. coli YBA685 rctB-dependent plasmid, OD600 growth, 3 h; hits give low values; z-score (no concentration beside the values); hit rate 0.27% among 130,000; AID 504770; in the data active = z-score below about -2, passing the limit was not always enough
# MbtI inh: blocks the Mycobacterium tuberculosis siderophore enzyme MbtI; P9WFX0; purified MbtI enzyme, fluorescence intensity read-out; inhibition, % (no concentration beside the values); hit rate 0.89% among 100,000; AID 493033; in the data active = inhibition mostly above about 56%, no sharp cut-off; inactive = mostly below about 77%
# Target sequence (P9WFX0 whole entry, looked up): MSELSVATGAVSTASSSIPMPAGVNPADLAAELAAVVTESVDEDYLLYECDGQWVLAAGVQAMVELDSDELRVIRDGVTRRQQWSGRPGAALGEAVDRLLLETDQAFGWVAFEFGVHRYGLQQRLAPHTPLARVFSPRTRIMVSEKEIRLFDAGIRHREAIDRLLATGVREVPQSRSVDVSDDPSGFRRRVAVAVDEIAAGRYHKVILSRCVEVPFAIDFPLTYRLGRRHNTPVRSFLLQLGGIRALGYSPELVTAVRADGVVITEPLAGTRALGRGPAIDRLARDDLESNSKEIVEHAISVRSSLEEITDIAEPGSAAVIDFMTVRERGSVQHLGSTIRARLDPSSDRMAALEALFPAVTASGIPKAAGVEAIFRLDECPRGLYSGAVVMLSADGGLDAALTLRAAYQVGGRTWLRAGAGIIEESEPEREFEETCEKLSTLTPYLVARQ
# Polio RdRp inh: inhibitors of poliovirus RNA polymerase binding and polymerization | P03300 | poliovirus polymerase elongation, fluorescence polarization; hits give low values | % elongation, % (compound at 16.7 µg/mL) | hit rate 0.66% among 150,000 | AID 588519; in the data active = % elongation below about 90%
# Mtb MenB inh: blocks the Mycobacterium tuberculosis MenB enzyme | P9WNP5 | MenB enzyme assay, absorbance read-out | inhibition, % (no concentration beside the values) | hit rate 0.43% among 100,000; in the data active = inhibition above about 21%, passing the limit was not always enough
# An asterisk follows results filed as active; i = inactive; . = not tested or not shown. The list is not random: actives were taken first. Their share in the collection is about 1.4%.
SMILES,AID504770,MbtI inh,Polio RdRp inh,Mtb MenB inh
O=C(O)CCC(=O)c1ccc(I)cc1,1.5,4,101,.
CSc1ccccc1NC(=O)CN1CCc2ccccc21,0.1,4,88*,-9
CN(C)[C@@H]1C(=O)C(C(N)=O)=C(O)[C@@]2(O)C(=O)C3=C(O)c4c(O)cccc4[C@@](C)(O)[C@H]3C[C@@H]12,-3.2*,3,99,-1
CC(NS(=O)(=O)c1ccc(Br)cc1)C(=O)NCc1ccco1 (stereo not drawn),0.95,12,100,37*
NC(=O)C1CCN(c2nc(C3CC3)nc3c2nnn3Cc2ccccc2Cl)CC1,2.5,7,102,52*
CCc1nnc(NC(=O)C2CCCCC2)s1,-0.65,100*,101,-19
Cc1cc2cc(CNC(=O)CCc3ccccc3)ccc2[nH]1,-1,.,.,.
CCOC(=O)c1cnc2ccc(OCC)cc2c1NCCN(C)C,-0.95,35,101,-9
NNc1cccc2cccnc12,0.35,.,.,.
O=C(Cn1c(=S)[nH]c2ccccc21)c1ccc(-c2ccccc2)cc1,1.9,.,103,-13
C=CCN1C(=O)NC(=O)/C(=C/c2ccco2)C1=O,-0.75,98*,104,-36
CNC(=O)c1sc(=S)n(-c2ccccc2)c1N,1,66*,100,-14
O=C(COC(=O)c1ccccc1NCc1ccco1)c1ccc(Cl)cc1,-0.5,-37,106,-30
N#CC1=C2SCN(C3CCCCC3)CN2C(=O)CC1c1ccccc1 (stereo not drawn),0.5,73*,101,-13
COc1cccc(/C=N/N2C(=O)CSC2=S)c1O,-0.45,4,85*,-37
S=C1N(CN2CCOCC2)CCN1CN1CCOCC1,0.25,-25,100,5
CC12C=CC(CO)(O1)C1C(=O)N(c3ccc(Br)cc3)C(=O)C12 (stereo not drawn),1.4,101*,104,-17
CCCNc1ncccc1C(N)=O,1.2,89,101,35*
N#CC(C#N)=NNc1ccccc1C(N)=O,-3.6*,26,101,-447
O=C(CSc1nnc(-c2ccco2)c(-c2ccco2)n1)Nc1ccc(C(=O)O)cc1,0.7,.,.,.
Oc1ccc(NCc2ccc(Br)cc2)cc1,-0.7,20,102,5
O=C(NCCc1ccccc1)C1C2C=CC3(CN(Cc4cccs4)C(=O)C13)O2 (stereo not drawn),0.25,.,.,.
Cc1ccccc1OCC(=O)NC1CCCCC1NC(=O)COc1ccccc1C (stereo not drawn),0.85,.,102,-11
CCOC(=O)c1sc(-c2ccc3c(c2)CCO3)nc1C,-0.5,.,.,.
O=S(=O)(c1ccc(I)cc1)N1CCCCCC1,-1.1,1,102,-19
SMILES,AID504770,MbtI inh,Polio RdRp inh,Mtb MenB inh
CN1C(=O)C2C=CC=CC2NC1=S (stereo not drawn),0.5,44,87*,-73
COc1ccc(C2CC(=O)N3CN(C4CCCCC4)CSC3=C2C#N)c(OC)c1 (stereo not drawn),.,.,54*,.
Nc1nc(-c2cccs2)c(C(=O)C(F)(F)F)s1,-0.4,63*,100,-6
COc1ccc(C(=O)N2CC(C)CC(C)C2)cc1 (stereo not drawn),0.15,-5,100,-5
S=c1[nH]nc(SCc2cccs2)s1,0.15,102*,98,3
COC(=O)c1sc(=S)n(-c2cc(OC)ccc2OC)c1N,-0.55,18,98,-20
COc1ccc(CCNC(=O)NC(C)(C)C)cc1,2.8,.,100,-26
O=S(=O)(N=C1SCCS1)c1ccccc1,-0.2,.,.,.
COc1ccc2c(c1)c1nc(N(C)C)nc3c1n2CCN3C,2,-48,6.0*,-28
CCNc1nc(-c2ccccc2)cs1,-0.05,.,.,.
COC(=O)Nc1sc(C)cc1C(=O)OC,-0.25,-3,99,3
Cc1ccc2[nH]c(C)c(CCC(=O)O)c(=O)c2c1,1.1,90,103,-27
CC1(C)c2sc(=O)[nH]c2SC2C(=O)N(c3ccc(Br)cc3)C(=O)C21 (stereo not drawn),0.1,-10,100,-8
O=C1NC(=Nc2ccccc2)CS1,-0.6,37,99,-21
COc1cccc(OC(=O)CSc2nnc(-c3cccs3)o2)c1,.,.,90*,.
O=C(COc1ccc2ccccc2c1)Nc1ccc2nn(-c3ccccc3)nc2c1,-0.4,-7,101,2
O=C(c1cnoc1)c1ccccc1O,0.25,20,83*,5
CCOCCCNc1n[nH]c(=S)s1,-0.55,93,88*,-2
CCCCC1(O)CC(C)(C)N([O])C(C)(C)C1,-0.2,-9,100,44*
Cc1cc(N)cc(C(=O)O)c1O,1.2,10,99,37*
CS(=O)(=O)N(CCc1ccccc1)CC(=O)N1CCOCC1,0.25,0,102,34*
Cc1c2cnn(-c3ccccc3)c(=O)c2c(C)n1CCCC(=O)Nc1cccc(F)c1,.,.,82*,.
O=C(CSc1cccc[n+]1[O-])c1cc2ccccc2o1,0.15,98*,99,.
CSc1sc(C(=O)Sc2ccccc2)cc1S(=O)(=O)C(C)C,-0.65,-7,82*,-8
CCN(CC)CCNc1nc2c(c(=O)n(C)c(=O)n2C)n1CCc1ccccc1,2.2,19,103,23*
SMILES,AID504770,MbtI inh,Polio RdRp inh,Mtb MenB inh
NC(=O)CSc1nc2ccc(Cl)cc2[nH]1,-0.5,5,105,-3
Cc1cc(C)c(C#N)c(=N)o1,0.1,109,55*,1
CCc1noc(C)c1C(=O)Nc1ccc(N(C)C)cc1,1.3,2,102,13
N#CSc1cnc(NC2CCCCC2)s1,-0.4,74*,94,-178
Cc1cc(C(=O)N(CCC#N)Cc2ccccc2)no1,-0.9,.,.,.
Cc1ccc2ncc(-c3ccc4c(N)c(C)ccc4n3)cc2c1,-0.3,.,17*,-35
Cn1c(=S)[nH]c2sccc2c1=O,-1.9,25,98,-38
CCc1nn(CC(=O)NCc2ccc(C)cc2)c(=O)c2cc3occc3n12,.,.,72*,.
O=C(CSc1nc2ccccc2c(=O)[nH]1)c1ccc(-c2ccccc2)cc1,0.45,1,104,0
CN(C)CCC(=O)c1ccc(Br)cc1,-0.8,69*,102,-6
CCN(CC)C(=O)Oc1cc(C(F)(F)F)nc(-c2ccc(Cl)cc2)n1,2.2,.,.,.
CC(C)CCNC(=O)Nc1cn(C)c(=O)c2ccccc12,-0.45,-22,100,-25
Cc1nnc(SCC(=O)Nc2ccc(Cl)cc2Cl)n1C,-0.15,-13,101,.
COC(=O)c1c(NC(=S)NCc2ccco2)sc2c1CCC(C)C2 (stereo not drawn),-0.05,-3,101,-18
CCOC(=O)c1c(P(=O)(N2CCOCC2)N2CCOCC2)noc1N,0.7,0,99,41*
C=C(C)C1=NC(C)(C)CC(C)O1 (stereo not drawn),-0.05,.,112,-6
S=C(NCCc1ccccc1)c1ccccc1,-0.35,-10,103,-9
